Screening results: PubChem BioAssay, several laboratories
Anthrax LF inh2 = blocks Bacillus anthracis lethal factor protease; multiplex microsphere protease cleavage assay, LF; inhibition, % at 10 µM; 360,000 tested, 0.12% active; in the data active means inhibition above about 30%; further: plate controls were buffer without enzyme for full effect and enzyme alone for no effect
BoNT A protease = blocks Botulinum neurotoxin A light chain protease | multiplex microsphere protease substrate cleavage, flow cytometry | inhibition, % at 10 µM | 360,000 tested, 0.17% active | AID 588499; in the data active means inhibition above about 30%; further: plate controls were buffer without enzyme for full effect and enzyme alone for no effect
BoNT-F LC inh = BoNT F light chain protease inhibition. 360,000 tested, 0.22% active. inhibition, % at 10 µM. Multiplex microsphere protease cleavage assay, flow cytometry; in the data active means inhibition above about 35%, passing the limit was not always enough; further: plate controls were buffer without enzyme for full effect and enzyme alone for no effect
FBA Mtb inh = inhibits M. tuberculosis FBA enzyme. P9WQA3. purified M. tuberculosis FBA, fluorescence read-out. inhibition, % at 1 µM. 360,000 tested, 2.3% active. AID 588726;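 further: 0% = vehicle and 100% = reference inhibitor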
Autofluor counter = flagged as autofluorescent in microsphere protease counterscreen. compound autofluorescence counterscreen, microsphere flow cytometry; hits give high values. fluorescence intensity (test concentration not listed). 360,000 tested, 3.1% active; in the data active means fluorescence intensity above about 16000
GDH-TPI counter-1 = inhibits GDH-TPI coupling enzymes, artifact for Mtb FBA screen. AID 588335. inhibition, % at 4.8 µM. GDH-TPI coupled enzyme counterscreen, NADH absorbance. 360,000 tested, 1.2% active; in the data active means inhibition above about 30%;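 further: 0% = DMSO wells and 100% = wells lacking the enzyme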
BoNTA LC inh 2 = inhibitors of botulinum neurotoxin A light chain protease. shares compounds with BoNT A protease. multiplex microsphere protease cleavage assay, flow cytometry. inhibition, % at 10 µM. 150 tested, 10% active; in the data active means inhibition above about 24%
Anthrax LF CP2 = Bacillus anthracis lethal factor protease inhibition | inhibition, % at 10 µM | multiplex microsphere protease cleavage assay | shares compounds with BoNT A protease | 150 tested, 7% active; in the data active means inhibition above about 25%
BoNT-F LC CP2 = BoNT/F light chain protease inhibition; 150 tested, 7% active; shares compounds with BoNT A protease; multiplex microsphere protease cleavage assay, flow cytometry; inhibition, % at 10 µM; in the data active means inhibition above about 25%
Mtb FBA confirm = Mtb FBA inhibition, confirmed | shares compounds with FBA Mtb inh | purified M. tuberculosis FBA, fluorescence read-out | inhibition, % at 1 µM | 5,600 tested, 78% active | AID 651616;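 further: 0% = vehicle wells and 100% = reference inhibitor wells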
GDH-TPI counter-2 = GDH-TPI inhibition counter-screen for FBA inhibitors | shares compounds with FBA Mtb inh | GDH-TPI coupled enzyme counterscreen, fluorescence | inhibition, % at 1 µM | 5,600 tested, 81% active | AID 652141; in the data active means inhibition above about 10%
* = called active by the depositor. Shown are actives, neighbours in structure and some others; about 6.7% of the full set was active somewhere. Unless noted, no stated cut-off is given here; in the data, active means inhibition above about 27%; inactive means the rest.

NC(=O)C1CCN(C(=O)COc2ccc3ccc(=O)oc3c2)CC1 was read as Anthrax LF inh2 -8, BoNT A protease 0, BoNT-F LC inh -17, FBA Mtb inh 30*, Autofluor counter 4197, GDH-TPI counter-1 15, Mtb FBA confirm 2 and GDH-TPI counter-2 -3.
`CCOc1c2ccc(C(=O)NCc3ccc4c(c3)OCO4)cc2nn1CCOC` gave Anthrax LF inh2 -3, BoNT A protease 0, BoNT-F LC inh 0, FBA Mtb inh 49*, Autofluor counter 3974, GDH-TPI counter-1 -6, Mtb FBA confirm 2 and GDH-TPI counter-2 -5.
Screening Cc1[nH]c2ccccc2c1C(=O)COC(=O)c1ccccc1O returned Anthrax LF inh2 0, BoNT A protease -1, BoNT-F LC inh -2, FBA Mtb inh -2, Autofluor counter 3305, GDH-TPI counter-1 7, BoNTA LC inh 2 5, Anthrax LF CP2 4 and BoNT-F LC CP2 16.
Screening CCOC(=O)N1CCN(C(=O)COC(=O)c2ccccc2NCCO)CC1 returned Anthrax LF inh2 -6, BoNT A protease 0, BoNT-F LC inh 7, FBA Mtb inh 107*, Autofluor counter inconclusive, GDH-TPI counter-1 9, Mtb FBA confirm 77* and GDH-TPI counter-2 78*.
Cn1ccc2c(-c3ccc(F)cc3)cc3c(c21)C1CCC3C1 (stereo unspecified) was read as Anthrax LF inh2 5, BoNT A protease 6, BoNT-F LC inh -12, FBA Mtb inh 9, Autofluor counter 5633, BoNTA LC inh 2 4, Anthrax LF CP2 1 and BoNT-F LC CP2 -2.
Cn1ccc2c(-c3ccc(C(N)=O)cc3)cc3c(c21)C1CCC3C1 (stereo unspecified) was read as Anthrax LF inh2 6, BoNT A protease 0, BoNT-F LC inh -5, FBA Mtb inh 53*, Autofluor counter 6175, BoNTA LC inh 2 1, Anthrax LF CP2 2, BoNT-F LC CP2 4, Mtb FBA confirm 113* and GDH-TPI counter-2 103*.
`O=C(O)CCNC(=O)COc1ccc2c3c(c(=O)oc2c1)CCCC3` gave Anthrax LF inh2 -10, BoNT A protease -1, BoNT-F LC inh 8, FBA Mtb inh 66*, Autofluor counter 3944, GDH-TPI counter-1 2, Mtb FBA confirm 40* and GDH-TPI counter-2 35*.
`Cc1cc(NC(=O)CCC(=O)N(c2ccccc2C)C(C(=O)NC2CCCC2)c2ccccc2)no1` (stereo unspecified) gave Anthrax LF inh2 1, BoNT A protease -2, BoNT-F LC inh 4, FBA Mtb inh 86*, Autofluor counter 3033, GDH-TPI counter-1 8, Mtb FBA confirm active and GDH-TPI counter-2 167*.
`CCOCCCN1CN(Cc2ccco2)CNC1=S` gave Anthrax LF inh2 6, BoNT A protease 0, BoNT-F LC inh -6, FBA Mtb inh 0, Autofluor counter 4161 and GDH-TPI counter-1 -3.
`O=C(NCc1ccccn1)Nc1cccc([N+](=O)[O-])c1` gave Anthrax LF inh2 2, BoNT A protease 0, BoNT-F LC inh 7, FBA Mtb inh -1, Autofluor counter 5244 and GDH-TPI counter-1 1.
Screening CN=C(Nc1cc(C)nn1-c1ccccc1)c1ccccc1 returned Anthrax LF inh2 -2, BoNT A protease 0, BoNT-F LC inh 0, FBA Mtb inh 3, Autofluor counter 6841 and GDH-TPI counter-1 6.
Screening CNC(=O)c1[nH]cnc1C(=O)Nc1cccc(OC)c1 returned Anthrax LF inh2 -5, BoNT A protease 0, BoNT-F LC inh -20, FBA Mtb inh 71*, Autofluor counter 4925, GDH-TPI counter-1 8, Mtb FBA confirm active and GDH-TPI counter-2 199*.
For Cn1ccc2c(-c3ccc(CO)cc3)cc3c(c21)C1CCC3C1 (stereo unspecified) the results were Anthrax LF inh2 7, BoNT A protease 5, BoNT-F LC inh -14, FBA Mtb inh 81*, Autofluor counter 5459, BoNTA LC inh 2 4, Anthrax LF CP2 2, BoNT-F LC CP2 7, Mtb FBA confirm active and GDH-TPI counter-2 active.
Screening COc1ccc(CNC(=O)c2cc(=O)c3cc(C)c(C)cc3o2)cc1 returned Anthrax LF inh2 -8, BoNT A protease 2, BoNT-F LC inh 17, FBA Mtb inh 0, Autofluor counter 3658 and GDH-TPI counter-1 0.
`Cc1ccn2c(NC3CCCCC3)c(-c3cccc(SC4CCCCC4)c3)nc2c1` gave Anthrax LF inh2 -5, BoNT A protease 0, BoNT-F LC inh -4, FBA Mtb inh 21, Autofluor counter 7217 and GDH-TPI counter-1 2.
`CC(C)CNC(=O)COC(=O)c1cc(Cl)cc(Cl)c1N` gave Anthrax LF inh2 -4, BoNT A protease 1, BoNT-F LC inh 9, FBA Mtb inh 78*, Autofluor counter 4374, GDH-TPI counter-1 -1, Mtb FBA confirm active and GDH-TPI counter-2 active.
Screening Cn1ccc2c(-c3ccc(C(F)(F)F)cc3)cc3c(c21)C1CCC3C1 (stereo unspecified) returned Anthrax LF inh2 -12, BoNT A protease 2, BoNT-F LC inh 2, FBA Mtb inh 35*, Autofluor counter 5818, BoNTA LC inh 2 2, Anthrax LF CP2 -2, BoNT-F LC CP2 -6, Mtb FBA confirm 56* and GDH-TPI counter-2 47*.
Screening Cc1ccc(S(=O)(=O)/C(C#N)=C/c2c[nH]c3ccccc23)cc1 returned Anthrax LF inh2 2, BoNT A protease 3, BoNT-F LC inh -2, FBA Mtb inh 1, Autofluor counter 11451 and GDH-TPI counter-1 0.
For CCOC(=O)N1CCN(S(=O)(=O)c2ccc(C(=O)N(CCCN(C)C)c3nc4ccc(Cl)cc4s3)cc2)CC1 the results were Anthrax LF inh2 0, BoNT A protease 0, BoNT-F LC inh 4, FBA Mtb inh -2, Autofluor counter 6279 and GDH-TPI counter-1 -6.
`O=C(OCC(=O)c1c[nH]c2ccccc12)c1ccc(OC(F)F)cc1` gave Anthrax LF inh2 4, BoNT A protease 2, BoNT-F LC inh -5, FBA Mtb inh 0, Autofluor counter 3716, GDH-TPI counter-1 7, BoNTA LC inh 2 2, Anthrax LF CP2 2 and BoNT-F LC CP2 0.
For c1ccc(-c2cc(-c3cc(-c4ccccc4)on3)no2)cc1 the results were Anthrax LF inh2 -6, BoNT A protease 0, BoNT-F LC inh -1, FBA Mtb inh -1, Autofluor counter 3712 and GDH-TPI counter-1 2.
